Assay in all cases: DAPPL (digital affinity profiling via proximity ligation, sequencing); 10 mM Tris-HCl pH 7.5, 50 mM NaCl, 1 mM DTT, 4% glycerol, room temperature, 30 min; GST-TFs on glutathione beads, 16-mer random dsDNA library, 0.1% formaldehyde crosslink after washing; high values mean tight binding
One assay deals with T1, FEV (Homo sapiens, UniProt Q99581 1-238).
T1 sequence: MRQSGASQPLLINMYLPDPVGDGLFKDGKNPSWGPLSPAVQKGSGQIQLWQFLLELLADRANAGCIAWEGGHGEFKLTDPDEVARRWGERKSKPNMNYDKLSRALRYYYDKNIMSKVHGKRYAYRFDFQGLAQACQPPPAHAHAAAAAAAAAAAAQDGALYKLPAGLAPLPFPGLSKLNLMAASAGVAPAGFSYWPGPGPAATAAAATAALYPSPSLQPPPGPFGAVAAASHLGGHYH
Particulars: protein: recombinant; tags: N-terminal GST; dsDNA, one strand shown. The gist of the method: (§1)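 In yeast, human transcription factors were expressed with a GST fusion, then pulled down on glutathione beads and given DNA barcodes. Pooled with a tag-only sample, they were exposed to 200 nmole of a 16-mer random double-stranded DNA library (Tris/NaCl/DTT/glycerol buffer, room temperature, 30 min), washed, crosslinked with 0.1% formaldehyde, proximity-ligated using BsaI/T4 ligase for 1 h at 37 °C, PCR-amplified and read on an Illumina NextSeq500. Each hexamer's frequency of reads for a factor, divided by the matching frequency for the tag-only sample, gives the binding signal.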

A further assay addresses ETV5 (Homo sapiens, UniProt P41161 1-510). Particulars: protein: recombinant; tags: N-terminal GST; dsDNA, one strand shown. The gist of the method: as §1
The next assay has as its target HSF1 (Homo sapiens, UniProt Q00613 1-529). The conditions noted are these: protein: recombinant; tags: N-terminal GST; chain copies: 3; dsDNA, one strand shown. The gist of the method: as §1
For the next assay, the target named is T2, SPIC (Homo sapiens, UniProt Q8N5J4 1-248).
T2 sequence: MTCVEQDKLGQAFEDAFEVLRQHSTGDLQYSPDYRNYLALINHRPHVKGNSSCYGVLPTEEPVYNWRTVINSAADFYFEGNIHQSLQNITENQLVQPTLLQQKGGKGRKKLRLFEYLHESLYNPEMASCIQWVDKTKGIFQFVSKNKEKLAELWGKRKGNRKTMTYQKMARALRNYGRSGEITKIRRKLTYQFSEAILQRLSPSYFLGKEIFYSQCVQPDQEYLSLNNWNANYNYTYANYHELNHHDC
The conditions noted are these: protein: recombinant; tags: N-terminal GST; dsDNA, one strand shown. The gist of the method:
as §1

The next assay deals with ELF4 (Homo sapiens, UniProt Q99607 1-663). The conditions noted are these: protein: recombinant; tags: N-terminal GST; dsDNA, one strand shown. The gist of the method: as §1
A further assay addresses T3, ELK4 (Homo sapiens, UniProt P28324-2 1-405).
T3 sequence: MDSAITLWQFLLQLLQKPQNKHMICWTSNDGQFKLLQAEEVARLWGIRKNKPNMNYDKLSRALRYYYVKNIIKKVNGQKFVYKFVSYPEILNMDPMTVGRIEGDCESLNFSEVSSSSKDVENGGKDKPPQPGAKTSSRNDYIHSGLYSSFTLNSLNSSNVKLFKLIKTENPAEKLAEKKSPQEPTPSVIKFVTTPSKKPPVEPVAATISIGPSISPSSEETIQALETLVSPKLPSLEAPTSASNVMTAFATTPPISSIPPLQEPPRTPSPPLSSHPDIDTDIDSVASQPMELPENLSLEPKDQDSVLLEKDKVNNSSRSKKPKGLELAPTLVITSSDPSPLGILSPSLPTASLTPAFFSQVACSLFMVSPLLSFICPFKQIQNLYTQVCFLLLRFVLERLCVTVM
Particulars: protein: recombinant; tags: N-terminal GST; dsDNA, one strand shown. The gist of the method:
as §1

A further assay addresses T4, ETV2 (Homo sapiens, UniProt O00321 1-342).
T4 sequence: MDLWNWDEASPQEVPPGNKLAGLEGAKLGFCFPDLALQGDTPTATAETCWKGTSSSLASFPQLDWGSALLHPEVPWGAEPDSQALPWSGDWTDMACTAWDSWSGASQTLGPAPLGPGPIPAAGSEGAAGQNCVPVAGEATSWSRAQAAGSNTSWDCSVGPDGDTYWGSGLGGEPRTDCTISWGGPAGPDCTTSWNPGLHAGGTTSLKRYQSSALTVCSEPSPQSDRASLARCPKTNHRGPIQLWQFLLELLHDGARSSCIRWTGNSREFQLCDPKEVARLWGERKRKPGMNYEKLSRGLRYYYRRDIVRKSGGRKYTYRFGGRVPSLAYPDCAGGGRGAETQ
Particulars: protein: recombinant; tags: N-terminal GST; dsDNA, one strand shown. The gist of the method: as §1

Another assay addresses T5, ELF3 (Homo sapiens, UniProt P78545 1-371).
T5 sequence: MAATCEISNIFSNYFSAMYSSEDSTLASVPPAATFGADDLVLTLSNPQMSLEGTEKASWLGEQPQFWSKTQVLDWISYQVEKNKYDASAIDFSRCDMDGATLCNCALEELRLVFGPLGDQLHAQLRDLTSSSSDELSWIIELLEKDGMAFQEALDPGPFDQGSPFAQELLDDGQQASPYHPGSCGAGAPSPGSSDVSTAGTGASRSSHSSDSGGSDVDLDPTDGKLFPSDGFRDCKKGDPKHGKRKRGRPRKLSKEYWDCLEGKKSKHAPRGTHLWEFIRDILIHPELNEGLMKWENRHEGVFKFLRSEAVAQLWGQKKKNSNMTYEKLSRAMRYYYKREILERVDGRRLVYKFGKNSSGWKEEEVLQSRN
Particulars: protein: recombinant; tags: N-terminal GST; dsDNA, one strand shown. The gist of the method: as §1

For a further assay, the target named is CRX (Homo sapiens, UniProt O43186 1-299). Particulars: protein: recombinant; tags: N-terminal GST; dsDNA, one strand shown. The gist of the method: as §1
For a further assay, the target named is ETV1 (Homo sapiens, UniProt P50549 1-477). Particulars: protein: recombinant; tags: N-terminal GST; dsDNA, one strand shown. The gist of the method:
as §1

For a further assay, the target named is T6, ERF (Homo sapiens, UniProt P50548 1-548).
T6 sequence: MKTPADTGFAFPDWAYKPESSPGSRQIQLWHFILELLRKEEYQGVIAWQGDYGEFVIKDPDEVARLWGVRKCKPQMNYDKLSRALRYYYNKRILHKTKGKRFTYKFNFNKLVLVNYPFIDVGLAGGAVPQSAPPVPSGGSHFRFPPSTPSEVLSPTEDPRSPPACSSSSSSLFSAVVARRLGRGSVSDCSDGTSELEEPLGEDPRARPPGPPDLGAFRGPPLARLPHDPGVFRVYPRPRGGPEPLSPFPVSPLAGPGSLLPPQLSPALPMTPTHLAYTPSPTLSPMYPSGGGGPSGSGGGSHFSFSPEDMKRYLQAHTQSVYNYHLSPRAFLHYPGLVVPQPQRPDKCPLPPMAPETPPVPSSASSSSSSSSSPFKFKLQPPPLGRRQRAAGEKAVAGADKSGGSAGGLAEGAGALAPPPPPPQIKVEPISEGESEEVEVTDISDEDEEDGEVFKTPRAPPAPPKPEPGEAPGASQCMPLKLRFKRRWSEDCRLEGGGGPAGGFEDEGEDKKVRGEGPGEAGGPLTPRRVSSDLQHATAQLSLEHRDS
The conditions noted are these: protein: recombinant; tags: N-terminal GST; dsDNA, one strand shown. The gist of the method: as §1

Another assay has as its target T7, ETV3L (Homo sapiens, UniProt Q6ZN32 1-361).
T7 sequence: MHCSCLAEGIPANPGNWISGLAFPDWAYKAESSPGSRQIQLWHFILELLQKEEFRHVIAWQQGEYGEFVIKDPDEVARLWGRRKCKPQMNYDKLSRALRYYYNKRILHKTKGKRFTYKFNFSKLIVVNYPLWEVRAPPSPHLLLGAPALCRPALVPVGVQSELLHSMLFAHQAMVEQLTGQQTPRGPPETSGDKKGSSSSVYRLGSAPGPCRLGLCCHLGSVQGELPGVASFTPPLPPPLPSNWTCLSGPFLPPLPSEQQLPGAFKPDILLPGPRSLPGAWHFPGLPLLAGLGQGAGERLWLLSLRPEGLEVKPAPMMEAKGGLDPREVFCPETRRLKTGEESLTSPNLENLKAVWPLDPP
The conditions noted are these: protein: recombinant; tags: N-terminal GST; dsDNA, one strand shown. The gist of the method:
as §1

Another assay deals with T8, ETS2 (Homo sapiens, UniProt P15036 1-469).
T8 sequence: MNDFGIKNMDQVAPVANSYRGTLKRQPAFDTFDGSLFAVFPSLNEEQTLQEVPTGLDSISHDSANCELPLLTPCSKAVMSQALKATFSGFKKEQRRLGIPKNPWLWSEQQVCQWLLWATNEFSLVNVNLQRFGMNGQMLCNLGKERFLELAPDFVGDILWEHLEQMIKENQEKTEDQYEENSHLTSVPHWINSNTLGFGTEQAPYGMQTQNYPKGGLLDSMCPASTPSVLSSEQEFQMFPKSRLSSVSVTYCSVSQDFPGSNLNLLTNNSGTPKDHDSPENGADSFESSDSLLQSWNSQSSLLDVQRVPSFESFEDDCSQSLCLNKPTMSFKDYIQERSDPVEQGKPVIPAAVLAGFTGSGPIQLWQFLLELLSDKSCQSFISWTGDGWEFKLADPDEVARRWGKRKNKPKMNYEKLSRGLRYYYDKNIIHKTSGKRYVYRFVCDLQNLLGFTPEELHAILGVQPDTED
Particulars: protein: recombinant; tags: N-terminal GST; dsDNA, one strand shown. The gist of the method:
as §1

For the next assay, the target named is T9, SPDEF (Homo sapiens, UniProt O95238 1-335).
T9 sequence: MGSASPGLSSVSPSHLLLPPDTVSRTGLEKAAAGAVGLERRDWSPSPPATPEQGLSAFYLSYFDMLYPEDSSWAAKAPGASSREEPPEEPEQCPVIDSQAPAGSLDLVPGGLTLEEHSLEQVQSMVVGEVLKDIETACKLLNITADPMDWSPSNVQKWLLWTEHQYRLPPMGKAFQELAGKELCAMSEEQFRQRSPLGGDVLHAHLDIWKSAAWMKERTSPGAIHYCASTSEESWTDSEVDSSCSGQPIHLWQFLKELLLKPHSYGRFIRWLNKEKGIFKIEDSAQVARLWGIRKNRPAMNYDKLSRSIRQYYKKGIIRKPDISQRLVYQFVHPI
Particulars: protein: recombinant; tags: N-terminal GST; dsDNA, one strand shown. The gist of the method: as §1

The next assay has as its target T10, ETV7 (Homo sapiens, UniProt Q9Y603 1-341).
T10 sequence: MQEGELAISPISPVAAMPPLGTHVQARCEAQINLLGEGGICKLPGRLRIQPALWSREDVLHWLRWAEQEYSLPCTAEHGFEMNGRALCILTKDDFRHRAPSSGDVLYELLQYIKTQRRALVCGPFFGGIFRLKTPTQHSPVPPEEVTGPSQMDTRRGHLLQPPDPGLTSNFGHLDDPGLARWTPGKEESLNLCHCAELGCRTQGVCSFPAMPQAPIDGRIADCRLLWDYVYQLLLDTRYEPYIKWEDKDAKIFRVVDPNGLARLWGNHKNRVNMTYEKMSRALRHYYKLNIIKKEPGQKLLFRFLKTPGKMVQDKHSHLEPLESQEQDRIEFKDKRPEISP
Particulars: protein: recombinant; tags: N-terminal GST; dsDNA, one strand shown. The gist of the method:
as §1

A further assay addresses T11, ELF5 (Homo sapiens, UniProt Q9UKW6-2 1-255).
T11 sequence: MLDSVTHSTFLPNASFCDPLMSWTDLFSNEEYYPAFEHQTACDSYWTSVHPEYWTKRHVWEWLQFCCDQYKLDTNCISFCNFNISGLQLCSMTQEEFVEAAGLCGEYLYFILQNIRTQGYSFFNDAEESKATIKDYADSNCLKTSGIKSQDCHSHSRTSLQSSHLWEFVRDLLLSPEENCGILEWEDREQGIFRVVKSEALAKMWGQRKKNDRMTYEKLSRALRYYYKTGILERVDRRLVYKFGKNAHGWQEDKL
The conditions noted are these: protein: recombinant; tags: N-terminal GST; dsDNA, one strand shown. The gist of the method:
as §1

In a further assay the target is T12, ETV3 (Homo sapiens, UniProt P41162-2 1-143).
T12 sequence: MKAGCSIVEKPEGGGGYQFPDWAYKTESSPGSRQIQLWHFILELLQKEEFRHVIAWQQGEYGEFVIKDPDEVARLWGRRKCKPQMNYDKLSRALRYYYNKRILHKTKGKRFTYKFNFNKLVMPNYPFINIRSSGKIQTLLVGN
The conditions noted are these: protein: recombinant; tags: N-terminal GST; dsDNA, one strand shown. The gist of the method:
as §1

In the next assay the target is ETV6 (Homo sapiens, UniProt P41212 1-452). Particulars: protein: recombinant; tags: N-terminal GST; dsDNA, one strand shown. The gist of the method:
as §1

ETV1, sequence (P50549 whole entry): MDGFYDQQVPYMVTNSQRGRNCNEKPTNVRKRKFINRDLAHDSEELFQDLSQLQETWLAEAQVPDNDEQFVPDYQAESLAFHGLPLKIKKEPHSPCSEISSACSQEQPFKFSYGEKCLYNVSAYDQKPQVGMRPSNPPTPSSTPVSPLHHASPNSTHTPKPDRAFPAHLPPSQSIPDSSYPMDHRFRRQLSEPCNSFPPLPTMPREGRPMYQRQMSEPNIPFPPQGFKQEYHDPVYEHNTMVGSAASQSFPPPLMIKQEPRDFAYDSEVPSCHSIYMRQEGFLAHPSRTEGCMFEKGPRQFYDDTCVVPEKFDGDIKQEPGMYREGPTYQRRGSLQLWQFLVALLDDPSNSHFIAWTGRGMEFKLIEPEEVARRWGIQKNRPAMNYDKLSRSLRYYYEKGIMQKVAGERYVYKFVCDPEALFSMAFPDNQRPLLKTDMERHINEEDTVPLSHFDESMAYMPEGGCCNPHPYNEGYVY
ETV5, sequence (P41161 whole entry): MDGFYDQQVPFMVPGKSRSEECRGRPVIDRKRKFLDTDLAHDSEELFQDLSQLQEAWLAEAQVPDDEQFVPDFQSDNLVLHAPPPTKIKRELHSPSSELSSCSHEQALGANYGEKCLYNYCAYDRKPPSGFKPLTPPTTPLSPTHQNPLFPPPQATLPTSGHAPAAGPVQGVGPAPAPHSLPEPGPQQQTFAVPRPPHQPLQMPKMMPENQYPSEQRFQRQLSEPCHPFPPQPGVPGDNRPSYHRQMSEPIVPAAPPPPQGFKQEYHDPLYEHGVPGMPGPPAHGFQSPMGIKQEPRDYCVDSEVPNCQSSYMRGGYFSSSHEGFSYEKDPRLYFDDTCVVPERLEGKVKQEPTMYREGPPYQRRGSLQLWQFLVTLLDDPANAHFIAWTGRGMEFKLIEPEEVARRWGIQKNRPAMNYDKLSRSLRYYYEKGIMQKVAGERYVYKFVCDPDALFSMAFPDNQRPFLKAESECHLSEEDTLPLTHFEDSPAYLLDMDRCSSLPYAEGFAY
CRX, sequence (O43186 whole entry): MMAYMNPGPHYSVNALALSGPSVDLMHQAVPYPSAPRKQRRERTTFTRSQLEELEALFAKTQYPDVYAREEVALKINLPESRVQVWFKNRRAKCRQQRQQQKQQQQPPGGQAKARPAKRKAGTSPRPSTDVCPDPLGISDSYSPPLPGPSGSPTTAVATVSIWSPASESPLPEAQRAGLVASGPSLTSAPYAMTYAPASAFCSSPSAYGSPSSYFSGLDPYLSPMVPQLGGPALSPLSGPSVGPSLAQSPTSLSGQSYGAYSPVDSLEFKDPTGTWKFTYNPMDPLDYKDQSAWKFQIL
ETV6, sequence (P41212 whole entry): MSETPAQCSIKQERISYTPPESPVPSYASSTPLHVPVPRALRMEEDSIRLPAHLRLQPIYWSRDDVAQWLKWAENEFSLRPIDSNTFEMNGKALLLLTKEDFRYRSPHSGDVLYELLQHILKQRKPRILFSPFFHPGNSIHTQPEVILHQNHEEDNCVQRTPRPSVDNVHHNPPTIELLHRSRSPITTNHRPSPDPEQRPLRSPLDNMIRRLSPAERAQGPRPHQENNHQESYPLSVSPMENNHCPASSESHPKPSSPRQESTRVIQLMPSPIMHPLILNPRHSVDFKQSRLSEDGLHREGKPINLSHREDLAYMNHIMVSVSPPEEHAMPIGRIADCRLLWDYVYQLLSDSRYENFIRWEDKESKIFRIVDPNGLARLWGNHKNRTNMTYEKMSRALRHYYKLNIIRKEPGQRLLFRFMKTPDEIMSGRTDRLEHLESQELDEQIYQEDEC
ELF4, sequence (Q99607 whole entry): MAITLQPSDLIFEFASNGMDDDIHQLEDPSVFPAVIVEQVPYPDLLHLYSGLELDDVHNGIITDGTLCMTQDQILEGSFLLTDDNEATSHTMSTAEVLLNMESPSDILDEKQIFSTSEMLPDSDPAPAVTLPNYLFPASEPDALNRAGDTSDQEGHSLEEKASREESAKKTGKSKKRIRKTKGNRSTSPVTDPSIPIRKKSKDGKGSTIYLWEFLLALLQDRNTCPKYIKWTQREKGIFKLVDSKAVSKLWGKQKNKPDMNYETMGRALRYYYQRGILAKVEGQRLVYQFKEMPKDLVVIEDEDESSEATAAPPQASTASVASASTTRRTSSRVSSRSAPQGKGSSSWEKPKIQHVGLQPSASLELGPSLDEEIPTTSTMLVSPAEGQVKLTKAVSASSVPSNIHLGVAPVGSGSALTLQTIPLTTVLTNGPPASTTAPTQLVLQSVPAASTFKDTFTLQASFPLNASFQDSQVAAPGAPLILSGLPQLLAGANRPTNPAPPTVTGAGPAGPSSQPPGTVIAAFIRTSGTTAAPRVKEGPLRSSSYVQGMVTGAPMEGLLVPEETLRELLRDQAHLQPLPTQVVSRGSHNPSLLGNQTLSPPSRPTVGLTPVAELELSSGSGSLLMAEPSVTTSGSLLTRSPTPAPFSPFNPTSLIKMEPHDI
HSF1, sequence (Q00613 whole entry): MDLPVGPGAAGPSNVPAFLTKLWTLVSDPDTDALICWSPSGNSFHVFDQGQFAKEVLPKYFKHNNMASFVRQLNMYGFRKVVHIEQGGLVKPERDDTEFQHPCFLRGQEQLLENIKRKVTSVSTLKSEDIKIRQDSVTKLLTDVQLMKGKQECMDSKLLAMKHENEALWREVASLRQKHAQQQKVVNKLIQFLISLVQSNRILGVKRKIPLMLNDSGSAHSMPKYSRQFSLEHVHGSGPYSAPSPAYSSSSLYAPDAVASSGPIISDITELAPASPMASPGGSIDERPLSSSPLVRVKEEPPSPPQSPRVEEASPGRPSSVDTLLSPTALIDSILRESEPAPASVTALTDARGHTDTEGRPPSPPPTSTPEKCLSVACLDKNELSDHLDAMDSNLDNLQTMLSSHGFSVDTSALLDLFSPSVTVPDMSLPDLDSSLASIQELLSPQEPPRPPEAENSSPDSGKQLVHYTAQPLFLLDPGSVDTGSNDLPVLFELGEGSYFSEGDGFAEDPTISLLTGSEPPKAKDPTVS

With GTAAAA, the binding signal was 1.07 fold enrichment (6-mer frequency, TF over GST control) in the assay with FEV; 1.19 fold enrichment (6-mer frequency, TF over GST control) with ETV5; 1.11 fold enrichment (6-mer frequency, TF over GST control) with HSF1; 1.13 fold enrichment (6-mer frequency, TF over GST control) in the assay with SPIC; 1.14 fold enrichment (6-mer frequency, TF over GST control) with ELF4; 1.02 fold enrichment (6-mer frequency, TF over GST control) with ELK4. In addition, the binding signal with ETV2 was 1.21 fold enrichment (6-mer frequency, TF over GST control); in the assay with ELF3 it was 1.13 fold enrichment (6-mer frequency, TF over GST control); with CRX it was 1.03 fold enrichment (6-mer frequency, TF over GST control); with ETV1, 1.06 fold enrichment (6-mer frequency, TF over GST control); in the assay with ERF it was 1.13 fold enrichment (6-mer frequency, TF over GST control); in the assay with ETV3L it was 1.14 fold enrichment (6-mer frequency, TF over GST control). The binding signal in the assay with ETS2 was 1.13 fold enrichment (6-mer frequency, TF over GST control); with SPDEF, 1.09 fold enrichment (6-mer frequency, TF over GST control); in the assay with ETV7, 1.18 fold enrichment (6-mer frequency, TF over GST control); in the assay with ELF5, 1.18 fold enrichment (6-mer frequency, TF over GST control); with ETV3, 1.16 fold enrichment (6-mer frequency, TF over GST control); with ETV6, 1.14 fold enrichment (6-mer frequency, TF over GST control).

The values are drawn from publication PMC7862700, “An all-to-all approach to the identification of sequence-specific readers for epigenetic DNA modifications on cytosine”.
